The source made the active and inactive calls.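 The calls were made as follows: active = inhibition at or above 50% relative to wild type and mutant plate controls; inactive = inhibition below 50%.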
Experiment: loss of swimming-algae plug formation – whole organism, Chlamydomonas reinhardtii, WT vs cilia-less mutant, absorbance, 96-well, primary screen (AID 463189);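 also: 0% = wild type cc124 cells in DMSO and 100% = ciliumless bld1 mutant cells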
Details: Chlamydomonas reinhardtii gravitaxis, OD600 absorbance, 2 days; at 10 µM; stronger effect = higher value

Row | SMILES | inhibition
1 | Cc1nc(N=Nc2cc(S(=O)(=O)O)c3cc([N+](=O)[O-])cc(S(=O)(=O)O)c3c2)c(COP(=O)(O)O)c(C=O)c1O | 0.765% (inactive)
2 | CCCCOC(=O)NS(=O)(=O)c1sc(CC(C)C)cc1-c1ccc(Cn2c(CC)nc3c(C)cc(C)nc32)cc1 | 10.7% (inactive)
3 | O=[N+]([O-])c1ccc(CSc2ncnc3c2ncn3[C@@H]2O[C@H](CO)[C@H](O)C2O)cc1 (some centres undefined) | -2.08% (inactive)
4 | NC(Cc1cccc(-c2ccccc2CP(=O)(O)O)c1)C(=O)O (centres undefined) | -2% (inactive)
5 | CCNC(=O)N1CCN(CCCC(c2ccc(F)cc2)c2ccc(F)cc2)CC1 | 133% (active)
6 | COC(=O)[C@H]1[C@H]2C[C@@H]3c4[nH]c5cc(OC)ccc5c4CCN3C[C@H]2C[C@@H](OC(=O)c2cc(OC)c(OC)c(OC)c2)[C@@H]1OC | -3.87% (inactive)
7 | CN(C)CC/C=C1\c2ccccc2COc2ccccc21 | 6.63% (inactive)
8 | CCCn1cnc2c1c(=O)n(CCCCC(C)=O)c(=O)n2C | 3.15% (inactive)
9 | CCN(CC)CCOC(=O)c1ccc(N)cc1 | -0.871% (inactive)
10 | C=Cc1c(C)c2cc3[nH]c(cc4nc(cc5nc(cc1[nH]2)C(C)=C5CCC(=O)O)C(CCC(=O)O)=C4C)c(C)c3C=C | 9.54% (inactive)
11 | O=C(/C=C/c1ccc(O)c(O)c1)OCCc1ccccc1 | 1.6% (inactive)
12 | CC(C)c1ccc2c(c1)c(SC(C)(C)C)c(CC(C)(C)C(=O)O)n2Cc1ccc(Cl)cc1 | 9.82% (inactive)
13 | NC(CCCP(=O)(O)O)C(=O)O (centres undefined) | -5.37% (inactive)
14 | CN[C@H](CC(C)C)C(=O)N[C@H]1C(=O)N[C@@H](CC(N)=O)C(=O)N[C@H]2C(=O)N[C@H]3C(=O)N[C@H](C(=O)N[C@H](C(=O)O)c4cc(O)cc(O)c4-c4cc3ccc4O)[C@H](O)c3ccc(c(Cl)c3)Oc3cc2cc(c3O[C@@H]2O[C@H](CO)[C@@H](O)[C@H](O)[C@H]2O[C@H]2C[C@](C)(N)[C@H](O)[C@H](C)O2)Oc2ccc(cc2Cl)[C@H]1O | 15.1% (inactive)
15 | Cn1c(=O)c2[nH]c(-c3ccccc3)nc2n(C)c1=O | -0.378% (inactive)
16 | CN1CCC2(CCN3CCc4c(oc5ccccc45)C3C2)N(C)C1=O (centres undefined) | -3.27% (inactive)
17 | O=C(O)C1CCNCC1 | 4.95% (inactive)
18 | CCCCCCCCCCCCCCCC(=O)NCC(COP(=O)([O-])OCC[N+](C)(C)C)OCC (centres undefined) | -1.73% (inactive)
19 | Cc1cccc(C)c1OCC(C)N (centres undefined) | 7.46% (inactive)
20 | N=C(N)c1ccccc1 | 7.5% (inactive)

Row | SMILES | inhibition
21 | CCN(CC)CCCC(C)Nc1ccnc2cc(Cl)ccc12 (centres undefined) | 0.95% (inactive)
22 | CC(=O)O[C@H]1CC2(C)[C@@H](C[C@@H](O)[C@H]3[C@@]4(C)CC[C@@H](O)[C@@H](C)[C@@H]4CC[C@@]32C)C1=C(CCC=C(C)C)C(=O)O (some centres undefined) | 1.57% (inactive)
23 | CN1CCc2cc(NC(=O)Nc3cccnc3)ccc21 | 8.14% (inactive)
24 | [N-]=[N+]=Nc1ccc(C(=O)CSC[C@H](NC(=O)CC[C@H](N)C(=O)O)C(=O)NCC(=O)O)cc1 | -0.598% (inactive)
25 | CN(C)c1ccc(/C=C2\C(=O)Nc3ccccc32)cc1 | 4.05% (inactive)
26 | CNC(=O)c1cc2c(cn1)[nH]c1ccccc12 | 4.1% (inactive)
27 | Oc1ccc(O)cc1 | 0.661% (inactive)
28 | C=CCN1CCc2c(cc(O)c(O)c2Cl)C(c2ccccc2)C1 (centres undefined) | -7.02% (inactive)
29 | C[C@@](Cc1ccc(O)c(O)c1)(NN)C(=O)O | -8.89% (inactive)
30 | NO | -14.1% (inactive)
31 | CC/C(=C(\c1ccccc1)c1ccc(OCCN(C)C)cc1)c1ccccc1 | 50.3% (active)
32 | Cn1cc(C2=C(c3ccc(Cl)cc3Cl)C(=O)NC2=O)c2ccccc21 | -0.155% (inactive)
33 | Cc1ccccc1N1CCN(S(=O)(=O)C[C@]23CCC(CC2NC(=O)[C@@H](N)CCS(C)(=O)=O)C3(C)C)CC1 (some centres undefined) | 3.4% (inactive)
34 | O=C1c2c(O)cc(O)cc2OC(c2ccc(O)c(O)c2)C1O (centres undefined) | -16.9% (inactive)
35 | CO/N=C(\C(=O)N[C@@H]1C(=O)N2C(C(=O)O)=C(COC(C)=O)CS[C@H]12)c1csc(N)n1 (stereo in doubt) | 6.36% (inactive)
36 | CN=C(NC#N)NCCSCc1nc[nH]c1C | 8.94% (inactive)
37 | CC(C)COCC(CN(Cc1ccccc1)c1ccccc1)N1CCCC1 (centres undefined) | -3.6% (inactive)
38 | CN1CC(O)C(O)C(O)C1CO (centres undefined) | 10.5% (inactive)
39 | CCOC(=O)C12CC1/C(=N/O)c1ccccc1O2 (centres undefined) | 6.31% (inactive)

From PubChem BioAssay
